Laboratory results: PubChem BioAssay (NCATS)
Results filed as inconclusive are left out. The source made the active and inactive calls. The call rests on the fitted dose curve; in most records, active means well fitted curve in the direction sought with a large enough effect; inconclusive means small, poorly fitted or top-dose-only effect, or another doubt; inactive means no such curve, though single readings can be large; an effect the other way counts as inactive or inconclusive.

Columns and labels:
[1] = target: Calcium and integrin-binding protein 1 (Homo sapiens) (UniProt Q99828); assay: Primary qHTS for Identification of Calcium Integrin Binding Protein 1 (CIB1) Competitor (AID 1508620);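 further: GST tagged CIB1 binding a fluorescein labelled alphaIIb integrin peptide tracer; top concentration of the series differs between compounds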
Procedure, shortened: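 Fluorescence polarization competition: CIB1-GST (1 uM final) preincubated with compound 15 min at room temperature, then FITC-labeled alphaIIb peptide (100 nM final) added for another 15 min. Polarization read at Ex 480/Em 540.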

[2] = Primary qHTS for inhibitors of nuclear receptor binding SET domain protein 2 (NSD2) in an isogenic RCH-ACV NSD2 p.E1099K mutant (9B) (AID 1645876); further: nearly all actives have a fitted effect of over 70% in size
[3] = Primary qHTS for inhibitors of nuclear receptor binding SET domain protein 2 (NSD2) in an RCH-ACV wild type WT cells (2C) (AID 1645877); further: nearly all actives have a fitted effect of over 70% in size
On the % scale 0 is the no-effect control and ±100 the full control effect.

Sequence of Calcium and integrin-binding protein 1 (Homo sapiens) (Q99828 whole entry, looked up): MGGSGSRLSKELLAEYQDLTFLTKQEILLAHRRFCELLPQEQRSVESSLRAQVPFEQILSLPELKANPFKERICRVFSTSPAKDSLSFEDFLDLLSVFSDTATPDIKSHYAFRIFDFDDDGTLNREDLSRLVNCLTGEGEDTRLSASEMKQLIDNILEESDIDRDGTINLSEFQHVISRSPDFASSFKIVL

CC(C)C1(O)C=C2C(=O)CC3C(C)(C(=O)O)CCCC3(C)C2CC1 (stereo not drawn)
inactive: Potency [1] | Potency [2] | Potency [3]

CCCC/C=C\CCCCCc1cc(=O)c2ccccc2n1C
inactive: Potency [1] | Potency [2] | Potency [3]

CC1=CC2=C(C)C(=O)C(C)(O)C(O)C2CO1 (stereo not drawn)
inactive: Potency [1] | Potency [2] | Potency [3]

C/C(=C\CC/C(C)=C/CC[C@]1(C)CCc2cc(O)cc(C)c2O1)CC/C=C(\C)C(=O)O
inactive: Potency [1] | Potency [2] | Potency [3]

CC1(C)CC[C@]2(C(=O)O[C@@H]3O[C@H](CO)[C@@H](O)[C@H](O)[C@H]3O)CC[C@]3(C)C(=CCC4[C@@]5(C)CC[C@H](O[C@@H]6O[C@H](C(=O)O)[C@@H](O[C@@H]7O[C@H](CO)[C@@H](O)[C@H](O)[C@H]7O)[C@H](O)[C@H]6O[C@@H]6O[C@H](CO)[C@@H](O)[C@H](O)[C@H]6O)C(C)(C)C5CC[C@]43C)C2C1 (stereo partly drawn)
inactive: Potency [1] | activity change, negative = viability loss [2] 4.56% [at 9.23 µM] | activity change, negative = cell killing [3] 4.58% [at 9.23 µM]

CSC(=O)OCC1=C[C@@H]2OC(=O)C3=CO[C@@H](O[C@@H]4O[C@H](CO)[C@@H](O)[C@H](O)[C@H]4O)[C@H]1[C@@H]32
inactive: Potency [1] | Potency [2] | Potency [3]

COc1cc(C)c(C(=O)O[C@@H]2[C@H](O)[C@@H](CO)O[C@H]2n2ccc(=O)[nH]c2=O)c(OC)c1
inactive: Potency [1] | Potency [2] | Potency [3]

O=C(OCc1ccccc1O[C@@H]1O[C@H](CO)[C@@H](O)[C@H](O)[C@H]1O)C1(O)C=CCCC1O (stereo partly drawn)
inactive: Potency [1] | Potency [2] | Potency [3]

O=C(/C=C/c1ccc(O)cc1)OC[C@H]1O[C@H](O[C@@]2(CO)O[C@@H](CO)[C@H](O)[C@H]2O)[C@H](O)[C@@H](O)[C@@H]1O
inactive: Potency [1] | Potency [2] | Potency [3]

COC(=O)C[C@H]1C(C)(C)[C@H](OC(=O)C(C)C)C2CC3=C4CC(=O)O[C@@H](c5ccoc5)[C@]4(C)CCC3[C@@]1(C)C2=O (stereo partly drawn)
inactive: Potency [1] | Potency [2] | Potency [3]

C[C@]1(C2CCCC2)Cc2cc(OCC(=O)O)c(Cl)c(Cl)c2C1=O
inactive: Potency [1] | Potency [2] | Potency [3]

COC(=O)C1C(c2ccc(O)cc2)C(C(=O)O)C1c1ccc(O)cc1 (stereo not drawn)
inactive: Potency [1] | Potency [2] | Potency [3]

C=CC(C)(O)CC/C=C(\C)C(=O)O[C@@H]1[C@@H](O)[C@H](OC(C)(C=C)CC/C=C(\C)C(=O)O[C@@H]2O[C@H](CO)[C@@H](O)[C@H](O)[C@H]2O)O[C@H](CO)[C@H]1OC(=O)/C(C)=C/CCC(C)(O)C=C (stereo partly drawn)
inactive: Potency [1] | activity change, negative = viability loss [2] -6.17% [at 9.23 µM] | activity change, negative = cell killing [3] -2.41% [at 9.23 µM]

Cc1cc(CO)c(O)c(C(=O)CC2CC(=O)NC(=O)C2)c1
inactive: Potency [1] | Potency [2] | Potency [3]

C=C[C@H]1[C@H](O[C@@H]2O[C@H](CO)[C@@H](O)[C@H](O)[C@H]2O)OC=C(C(=O)OC)[C@H]1CCO
inactive: Potency [1] | Potency [2] | Potency [3]

COc1cc2c(cc1OC)N1C(=O)C[C@@]34C=CC[N@+]5([O-])CC[C@H]2[C@H](CC3)[C@@]145
inactive: Potency [1] | Potency [2] | Potency [3]

OC[C@@]1(O)CO[C@@H](OC[C@H]2O[C@@H](Oc3ccccc3)[C@H](O)[C@@H](O)[C@@H]2O)[C@@H]1O
inactive: Potency [1] | Potency [2] | Potency [3]

NC(=O)[C@@H]1CC[C@H](c2ccc(OCc3ccccc3F)cc2)N1
inactive: Potency [1] | Potency [2] | Potency [3]

CC(C)c1ccc2c(c1)C(O)CC1C(C)(C(=O)O)CCCC21C (stereo not drawn)
inactive: Potency [1] | Potency [2] | Potency [3]

COc1cc(/C=C/C(=O)O[C@@H]2C[C@](O)(C(=O)O)C[C@@H](O)[C@H]2O)ccc1O
inactive: Potency [1] | Potency [2] | Potency [3]

NC(=O)C(O[C@@H]1O[C@H](CO[C@@H]2O[C@H](CO)[C@@H](O)[C@H](O)[C@H]2O)[C@@H](O)[C@H](O)[C@H]1O)c1ccccc1 (stereo partly drawn)
inactive: Potency [1] | Potency [2] | Potency [3]
